Assay outcomes (PubChem BioAssay)
The entries come from a sample that favours hits as a whole.
Cycloheximide cs = affects cycloheximide protein synthesis inhibition readout, counter-screen; cell reporter, cycloheximide protein synthesis inhibition counterscreen; max response, %; hit rate 12% among 300,000; in the data active = max response mostly above about 13%, no sharp cut-off; inactive = mostly below about 14%; also: read at 38.3 µM for the half of the compounds with a filed dose; 0% is about no effect
LmPK inh = LmPK (Leishmania mexicana) enzyme inhibition; Q27686; purified LmPK, Kinase-Glo ATP luminescence, 1 h; Potency, µM (series often up to 57.5 µM), for inactives: at the highest dose activity change, negative = inhibition, actives largely listed as inhibitors; hit rate 0.37% among 290,000; AID 1721; active = well fitted curve in the direction sought with a large enough effect; inconclusive = small, poorly fitted or top-dose-only effect, or another doubt; inactive = no such curve, though single readings can be large; an effect the other way counts as inactive or inconclusive; also: potency is read from the fitted curve at half-maximal effect; % is scaled to controls: 0 for no effect and ±100 for the full control effect
Target sequence (Q27686 whole entry, looked up): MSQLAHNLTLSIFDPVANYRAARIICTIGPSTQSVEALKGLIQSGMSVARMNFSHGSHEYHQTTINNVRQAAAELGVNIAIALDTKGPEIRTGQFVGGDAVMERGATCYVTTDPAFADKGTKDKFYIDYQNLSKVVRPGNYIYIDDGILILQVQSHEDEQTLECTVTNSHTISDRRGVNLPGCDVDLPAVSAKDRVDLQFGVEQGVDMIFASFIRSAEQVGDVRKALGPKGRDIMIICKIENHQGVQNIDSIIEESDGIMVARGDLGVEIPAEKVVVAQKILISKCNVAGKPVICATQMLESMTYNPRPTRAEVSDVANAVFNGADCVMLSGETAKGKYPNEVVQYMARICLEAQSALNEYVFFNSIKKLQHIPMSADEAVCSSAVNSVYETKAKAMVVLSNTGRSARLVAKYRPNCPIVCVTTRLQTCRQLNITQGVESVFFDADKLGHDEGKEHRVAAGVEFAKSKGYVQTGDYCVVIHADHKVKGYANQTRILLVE
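Purified LmPK (0.1 nM) converted ADP (0.1 mM) to ATP with PEP (0.5 mM) in imidazole buffer pH 7.2 with KCl and MgCl2, 1 h at room temperature. ATP was read by Kinase-Glo luminescence; data normalized to uninhibited and no-enzyme controls.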
NS1 inh = inhibitors of influenza NS1 protein function | Potency, µM (series often up to 46.1 µM), without a hit: at the highest dose activity, positive = more growth | AID 2326 | hit rate 0.4% among 270,000; also: potency is read from the fitted curve at half-maximal effect; actives are rising curves; nearly all actives have a fitted effect of over 50% in size
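Recovery from NS1-induced slow growth read by OD600 in budding yeast switched to galactose assay medium (pH 6.0, -URA) at 1:100 dilution. Compound 23 nl per well; the matching strain lacking NS1 serves as control.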
Shiga inhibitor = blocks Shiga toxin action in Vero cells; Vero cells, Shiga toxin protein synthesis inhibition reporter; hit rate 9.2% among 290,000; inhibition, % at 38.7 µM; in the data active = inhibition mostly above about 28%, no sharp cut-off; inactive = mostly below about 43%; also: 0% is about no effect
TbPYK inhibitor = inhibitors of Trypanosoma brucei pyruvate kinase | TbPYK enzyme, Kinase-Glo Plus ATP luminescence, 45 min | Q57TT1 | AID 624173 | Potency, µM (doses to about 76.8 µM), for the others: at the highest dose activity, negative = inhibition, most hits filed as inhibitors | hit rate 0.12% among 410,000; active = well fitted curve in the direction sought with a large enough effect; inconclusive = small, poorly fitted or top-dose-only effect, or another doubt; inactive = no such curve, though single readings can be large; an effect the other way counts as inactive or inconclusive; also: potency is read from the fitted curve at half-maximal effect; % is scaled to controls: 0 for no effect and ±100 for the full control effect; nearly all actives have a fitted effect of over 50% in size
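TbPYK + substrate in 50 mM TEA pH 7.2, 100 mM KCl, 10 mM MgCl2, 0.05% BSA, 0.01% Tween-20; cpd pinned; ADP 130 uM final; 45 min RT; Kinase-Glo Plus 10 min; luminescence endpoint.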
SARS PLpro yeast = SARS-CoV PLP inhibition in yeast | hit rate 0.19% among 330,000 | S. cerevisiae expressing SARS-CoV PLpro, growth rescue | AID 485353 | Potency, µM (doses to about 32.9 µM), inactives show top-dose activity, positive = growth rescue, actives largely listed as activators; also: potency is read from the fitted curve at half-maximal effect; 0% is about no effect; nearly all actives have a fitted effect of over 55% in size
The depositor's hits bear a star; [ ] = remark or other dose. Unless noted, calls follow the shape of the full dose curve.

What do the screens show for `Cc1ccc(NS(=O)(=O)c2ccc(-c3ccc(=O)[nH]n3)o2)cc1N(C)C`?
Cycloheximide cs: 44.4*; LmPK inh: -6.8%; NS1 inh: 4.6%; Shiga inhibitor: 60.1*; TbPYK inhibitor: -0.3%; SARS PLpro yeast: 4.0%

What do the screens show for `COc1ccccc1NC(=O)Nc1ccccc1C(N)=O`?
Cycloheximide cs: 18.5; LmPK inh: -3.1%; NS1 inh: -2.1%; Shiga inhibitor: 19.2; TbPYK inhibitor: -2.9%; SARS PLpro yeast: 1.0%

How did CCc1cc2cc(C(=O)Nc3ccccc3F)sc2s1 do in these assays?
Cycloheximide cs: 29.7*; LmPK inh: 0.4%; NS1 inh: 3.7%; Shiga inhibitor: 96.6*; TbPYK inhibitor: -0.2%; SARS PLpro yeast: -3.2%

How did NC(=O)C1CCCN(C(=O)c2[nH]c(C(F)(F)F)nc2-c2ccccc2)C1 (centres undefined) do in these assays?
TbPYK inhibitor: 3.0%

How did Cc1cc(N)ccc1N=Nc1c(C)n(C)n(-c2ccccc2)c1=O do in these assays?
Cycloheximide cs: 30.9*; LmPK inh: -0.8%; NS1 inh: 17.5%; Shiga inhibitor: 28.9; TbPYK inhibitor: 2.2%; SARS PLpro yeast: -7.0%

Results for Cc1ccc(S(=O)(=O)N2CCC[C@H]2C(=O)OCC(=O)N2c3ccccc3NC(=O)C2(C)C)cc1 ?
TbPYK inhibitor: -9.2%

Results for CN(Cc1ccc(C(C)(C)C)cc1)c1cccc2ccccc12 ?
TbPYK inhibitor: 0.3%

Results for CCn1c(=O)c2sccc2n2c(CCC(=O)N3CCN(c4ccc(C(C)=O)cc4)CC3)nnc12 ?
TbPYK inhibitor: -6.0%

How did CCOC(=O)c1ccc(S(=O)(=O)Nc2ccc3cn[nH]c3c2)cc1 do in these assays?
Cycloheximide cs: 11.5; LmPK inh: 1.0%; NS1 inh: 9.5%; Shiga inhibitor: -2.9; TbPYK inhibitor: -15.4%; SARS PLpro yeast: -7.6%

What do the screens show for `COc1ccc(-c2nnc(N(C)C(=O)c3ccno3)s2)cc1`?
Cycloheximide cs: 26.0*; LmPK inh: -3.0%; NS1 inh: -0.5%; Shiga inhibitor: 60.2*; TbPYK inhibitor: -4.3%; SARS PLpro yeast: -35.7%

What do the screens show for `O=C(Nc1ccc(F)cc1)c1cccc(C(=O)Nc2ccc(F)cc2)c1`?
Cycloheximide cs: -0.9; LmPK inh: 4.7%; NS1 inh: 4.1%; Shiga inhibitor: -3.5; TbPYK inhibitor: 0.0%; SARS PLpro yeast: -1.5%

What do the screens show for `Cc1cc(NC(=O)c2ccc3c(c2)OCO3)ccc1NC(=O)c1ccco1`?
Cycloheximide cs: 14.1*; LmPK inh: 14.1µM*; NS1 inh: 1.4%; Shiga inhibitor: 48.2; TbPYK inhibitor: -9.3%; SARS PLpro yeast: -7.8%

What do the screens show for `CN1C(=O)/C(=C\c2ccc(N(C)C)cc2)OC1=S`?
Cycloheximide cs: 11.6*; LmPK inh: -3.0%; NS1 inh: 5.2%; Shiga inhibitor: 1.1; TbPYK inhibitor: -19.2%; SARS PLpro yeast: -0.2%

How did CCOC(=O)Cc1csc(NC(=O)COc2ccc(C)c(C)c2)n1 do in these assays?
Cycloheximide cs: 33.1*; LmPK inh: -9.5%; NS1 inh: -6.1%; Shiga inhibitor: 41.2*; TbPYK inhibitor: 0.5%; SARS PLpro yeast: -2.2%

How did Cc1c(Cl)cccc1NC(=O)c1cc(-c2ccccc2O)n[nH]1 do in these assays?
Cycloheximide cs: 18.4*; LmPK inh: 1.9%; NS1 inh: -6.3%; Shiga inhibitor: 35.6; TbPYK inhibitor: 2.9%; SARS PLpro yeast: -0.1%

How did Clc1cccc(-n2ncc3c(NCCCN4CCOCC4)ncnc32)c1 do in these assays?
TbPYK inhibitor: -6.4%

What do the screens show for `CCOC(=O)N1CCC(NC(=O)Cn2ncc3c4ccccc4n(C)c3c2=O)CC1`?
Cycloheximide cs: 22.0*; LmPK inh: -0.1%; NS1 inh: 18.0%; Shiga inhibitor: 34.5*; TbPYK inhibitor: -13.0%; SARS PLpro yeast: 1.9%

What do the screens show for `COCc1nc2cccnc2n1C1CCN(S(=O)(=O)N(C)C)CC1`?
TbPYK inhibitor: 1.3%

What do the screens show for `COc1ccc(CNC(=O)c2sc3nc4n(c(=O)c3c2C)CCC4)cc1`?
TbPYK inhibitor: -0.8%

What do the screens show for `O=C(Cn1cnc2sc3c(c2c1=O)CCCC3)NCC(=O)Nc1ccc(F)cc1F`?
Cycloheximide cs: 0.6; LmPK inh: 7.6%; NS1 inh: -4.4%; Shiga inhibitor: -10.7; TbPYK inhibitor: -0.9%; SARS PLpro yeast: 0.8%

How did CC(=O)Cn1cnc2c(cnn2-c2ccc(F)cc2)c1=O do in these assays?
TbPYK inhibitor: -2.4%

What do the screens show for `O=c1c(/C=N/N2CCOCC2)c(O)n(-c2ccccc2)c(=S)n1-c1ccccc1`?
Cycloheximide cs: 16.8*; LmPK inh: -3.1%; NS1 inh: -1.6%; Shiga inhibitor: -32.3; TbPYK inhibitor: -2.5%; SARS PLpro yeast: 7.8%

Results for Cc1ccc2nc(-c3ccc(NS(=O)(=O)c4ccc(F)cc4)cc3)sc2c1 ?
Cycloheximide cs: 52.3*; LmPK inh: 1.0%; NS1 inh: -16.2%; Shiga inhibitor: 158.6*; TbPYK inhibitor: -4.7%; SARS PLpro yeast: -77.6%

What do the screens show for `O=C(c1cc(-c2cccs2)nc2ccccc12)N1CCN(S(=O)(=O)c2cccc(F)c2)CC1`?
Cycloheximide cs: 32.4*; LmPK inh: -2.6%; NS1 inh: -4.9%; Shiga inhibitor: 30.3*; TbPYK inhibitor: 4.3%; SARS PLpro yeast: -4.0%

How did Cc1ccc2sc(-c3ccc(N)cc3)nc2c1 do in these assays?
TbPYK inhibitor: -8.6%

How did CCc1ccc(NC(=O)CSC2=Nc3ccccc3C3=NC(CC(=O)NCc4cccs4)C(=O)N23)cc1 (centres undefined) do in these assays?
TbPYK inhibitor: -9.3%

How did CCCc1cc2c(=O)c(-c3ccccn3)coc2cc1OC do in these assays?
Cycloheximide cs: 44.5*; LmPK inh: 0.6%; NS1 inh: -18.1%; Shiga inhibitor: 90.1*; TbPYK inhibitor: -3.2%; SARS PLpro yeast: 0.7%

Results for COC(=O)NNC(=O)c1ccc(C(C)(C)C)cc1 ?
Cycloheximide cs: 29.7*; LmPK inh: 0.1%; NS1 inh: 9.5%; Shiga inhibitor: 22.5*; TbPYK inhibitor: 14.2%; SARS PLpro yeast: -5.7%

How did CC(/C=C/c1ccccc1)=N\Nc1nc(-c2ccccc2)cs1 do in these assays?
Cycloheximide cs: 1.7; LmPK inh: 0.3%; NS1 inh: 22.0%; Shiga inhibitor: 11.8; TbPYK inhibitor: -6.3%; SARS PLpro yeast: -2.5%

What do the screens show for `CC(=O)c1c(C)[nH]c(C(=O)Nc2ccc(C)c(C)c2)c1C`?
Cycloheximide cs: 36.3*; LmPK inh: 6.6%; NS1 inh: 2.8%; Shiga inhibitor: 65.4*; TbPYK inhibitor: -1.2%; SARS PLpro yeast: -9.7%

What do the screens show for `O=[N+]([O-])c1ccc(N/N=C/c2c[nH]c3ccccc23)cc1`?
Cycloheximide cs: 26.5*; LmPK inh: -6.9%; NS1 inh: -53.6%; Shiga inhibitor: 61.1*; TbPYK inhibitor: 2.8%; SARS PLpro yeast: -15.3%
